Inconclusive results are not listed. Calls of active or inactive are those of the source. The call rests on the fitted dose curve; in most records, active means well fitted curve in the direction sought with a large enough effect; inconclusive means small, poorly fitted or top-dose-only effect, or another doubt; inactive means no such curve, though single readings can be large; an effect the other way counts as inactive or inconclusive.
Columns and labels:
[1] = SW1088 Cancer Cell Toxicity qHTS against the NCATS CANVASS Library (AID 1347350); conditions: SW1088 viability, CellTiter-Glo luminescence, 72 h; at 38.3 µM (top of the series); further: nearly all actives have a fitted effect of over 75% in size
Procedure, shortened: (§1)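 Following a 4 h pre-incubation of 1000 seeded cells, compounds were pinned in an 11-pnt dilution series and left for 72 h; viability then came from CellTiter-Glo.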

[2] = U-118MG Cancer Cell Toxicity qHTS against the NCATS CANVASS Library (AID 1347351)
Procedure, shortened: as §1

[3] = COV-362 Cancer Cell Toxicity qHTS against the NCATS CANVASS Library (AID 1347352)
From the text: Natural products and their derivatives continue to be wellsprings of nascent therapeutic potential. However, many laboratories have limited resources for biological evaluation, leaving their previously isolated or synthesized compounds largely or completely untested. To address this issue, the Canvass library of natural products was assembled (https://tripod.nih.gov/canvass), in collaboration with academic and industry researchers, for quantitative high-throughput screening (qHTS) across a diverse set of cell-based and biochemical assays. The pure (>85% purity by liquid chromatography/mass spectrometry [LC/MS]) Canvass library of 346 natural products were submitted by 45 academic laboratories and companies around the world. […] The library was formatted into 1536-well plates and evaluated in 50 qHTS (in an 11-pnt concentration series) bioassays with broad scope of disease-relevant mechanisms. The resulting data set from 50 different assays was then systematically analyzed to identify overall trends and specific natural products with interesting biological activities. […]
Cancer Cell Toxicity COV-362, OV-KATE, OV-SAHO, UWB1.289, UWB1.289-WTBRCA1, HEK-293, HPAF-II, Panc-1005, SW1088, and U-118MG-screen protocol. […] Luminescence signal was acquired via the ViewLux plate reader (PerkinElmer) using a clear filter, 2 second exposure and 2x binning settings.

[4] = A2780 Cisplatin Sensitive Ovarian Cancer Cell Toxicity qHTS against the NCATS CANVASS Library (AID 1347353); conditions: A2780 ovarian cancer viability, ATPLite luminescence, 72 h; at 46.1 µM (top of the series); further: nearly all actives have a fitted effect of over 60% in size
Procedure, shortened: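 A2780 cells, 750/well, settled 4 h at 37 °C, then treated with an 11-point compound series for 72 h. Viability was read as ATPLite luminescence after 10 min at room temperature, with bortezomib as control.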

[5] = UWB1.289-WTBRCA1 Cancer Cell Toxicity qHTS against the NCATS CANVASS Library (AID 1347354)
Procedure, shortened: (§2)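 Cells at 1000/well were given compound 4 h after plating in an 11-point series. Viability was read by CellTiter-Glo luminescence after 72 h at 37 degrees C.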

[6] = HEK-293 Cancer Cell Toxicity qHTS against the NCATS CANVASS Library (AID 1347355); conditions: HEK-293 viability, CellTiter-Glo luminescence, 72 h; at 46.1 µM (top of the series); further: nearly all actives have a fitted effect of over 65% in size
Procedure, shortened: as §2

[7] = HPAF-II 24hr Apoptosis Induction qHTS against the NCATS CANVASS Library (AID 1347356)
Procedure, shortened: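 HPAF-II cells (500/well) exposed to compounds in 11-point series for 24 h at 37 degrees C; caspase-3/7 activity read by Caspase-Glo luminescence after 15 min at room temperature. Doxorubicin titration as control.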

[8] = HEK293 18hr Apoptosis Induction qHTS against the NCATS CANVASS Library (AID 1347357)
Procedure, shortened: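 Caspase-Glo 3/7 luminescence (15 min, room temperature) measured apoptosis after an 18-hour, 37 degrees C exposure of HEK293 cells (500 cells/well) to compounds in 11 points.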

[9] = HPAF-II 12hr Apoptosis Induction qHTS against the NCATS CANVASS Library (AID 1347358)
Procedure, shortened: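 HPAF-II cells, 500/well in DMEM + 10% FBS, exposed 12 hours at 37 degrees C to compound (11-point). Caspase-Glo 3/7 added for 15 min at room temperature; luminescence reflects caspase-3/7 activity.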

[10] = HEK293 24hr Apoptosis Induction qHTS against the NCATS CANVASS Library (AID 1347359)
Procedure, shortened: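 HEK293 cells, 500 per well, exposed to an 11-point compound series for 24 hours at 37 degrees C. Caspase 3/7 activity read by Caspase-Glo luminescence (DEVD substrate) after 15 min at room temperature.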

Measured: outcome

NCCc1c[nH]c2ccc(O)cc12
inactive: all assays above

NCCc1c[nH]c2ccccc12
inactive: all assays above
